Sampled rows, rich in hits. Any-hit rate of the full collection: about 7.6%.
CRE Fsk mod = CRE-bla signaling modulation under forskolin stimulation; CHO CRE-bla reporter (cAMP response element driving beta-lactamase), forskolin EC10, beta-lactamase ratio; Potency, µM (top dose mostly 38.2 µM), without a hit: top-dose activity change, negative = inhibition, hits mostly activators; 71,000 tested, 2.5% active; AID 662; active = well fitted activation curve with a large enough effect in the signal ratio, with a control signal flat, not every such curve was filed as active; inconclusive = small, poorly fitted or top-dose-only effect, or effect the other way, or a change in a side signal; the % refers to the signal ratio; also: % of control where 0% means no effect
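Forskolin analogue NKH 477 at EC10 stimulated CRE-driven beta-lactamase in CHO cells alongside compound dilution series. Beta-lactamase was measured with CCF4, excitation 405 nm, emission ratio 460/530 nm.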
ERK AVP inh = blocks ERK signaling stimulated by vasopressin; Potency, µM (titrated, usually from 57.5 µM), without a hit: at the top dose activity, negative = inhibition, actives largely listed as inhibitors; AID 995; 72,000 tested, 0.99% active; HEK293-V1b, vasopressin-stimulated pERK AlphaScreen; also: % is scaled to controls: 0 for no effect and ±100 for the full control effect; nearly all actives have a fitted effect of over 55% in size
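Phosphorylated ERK1/2 detected via AlphaScreen bead proximity in lysates of V1b-expressing HEK293 cells given 25 nM vasopressin for 5 min after 30 min compound exposure (37 °C). AC50 from Hill equation; basal DMSO 0%, vasopressin 100%.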
HEK293 cAMP cs = raises cAMP in parental HEK293 cells, TSHR agonist counter-screen | 73,000 tested, 2.5% active | Potency, µM (top dose mostly 57.1 µM), without a hit: at the highest dose activation, actives largely listed as activators | AID 938 | parental HEK293 CNG cAMP sensor, membrane potential fluorescence; also: % of control where 0% means no effect; nearly all actives have a fitted effect of over 55% in size
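Parental HEK 293 cells stably expressing a cAMP-gated CNG channel were loaded with membrane potential dye containing 100 uM RO 20-1724 for 60 min. Compound added for 30 min; depolarization read as fluorescence intensity at 590 nm.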
TSHR ag = TSH receptor (human) agonism. AID 926. HEK293-CNG-TSHR cells (CNG channel as cAMP sensor), membrane potential dye, cAMP. Potency, µM (series often up to 57.1 µM), for the others: top-dose activation, hits mostly activators. P16473. 73,000 tested, 0.48% active; active = well fitted activation curve with a large enough effect in the main read-out, with a control signal flat, not every such curve was filed as active; inconclusive = small, poorly fitted or top-dose-only effect, or a change in a side signal; inactive = no such curve, though single readings can be large or run the other way; % of control where 0% means no effect;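 also: the control signal comes from parental cells without the receptor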
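cAMP rise detected as CNG-channel membrane depolarization by fluorescent dye (emission 590 nm), 30 min after compound, following 60 min dye loading containing 100 uM RO 20-1724 at room temperature. Cells: TSHR/CNG HEK 293, with parental CNG HEK 293 as control.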
Tau fil binding = binders of human tau filaments; recombinant tau filaments, thioflavin S fluorescence, 15 h; filaments grown with octadecylsulfate alongside compound; Potency, µM (highest dose often 57.1 µM), inactives show at the top dose activity change, negative = inhibition; 71,000 tested, 2% active; AID 596;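 also: % is scaled to controls: 0 for no effect and ±100 for the full control effect; actives lower thioflavin S fluorescence by blocking filaments or displacing dye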
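Quantitative HTS: thioflavine S signal from ODS-induced tau filaments, excited at 450 nm, emission 510 nm. Conditions: 1 uM tau, 30 uM ODS, 15 h at 37 C, pH 7.4.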
The depositor's hits bear a star; u = inconclusive; x = no result given; [ ] = dose if it differs, or a comment. Unless noted, calls follow the shape of the dose curve; as a rule, active = well fitted curve in the direction sought with a large enough effect; inconclusive = small, poorly fitted or top-dose-only effect, or another doubt; inactive = no such curve, though single readings can be large; an effect the other way counts as inactive or inconclusive. Potency is read from the fitted curve at half-maximal effect.

SMILES | CRE Fsk mod | ERK AVP inh | HEK293 cAMP cs | TSHR ag | Tau fil binding
COC(=O)c1ccc(OC)c(CSc2nnc(COc3ccc(OC)cc3)o2)c1 | 18% | -18% | 13µM* | u | 9%
O=C(c1ccco1)N1CCN(S(=O)(=O)c2ccc(Oc3ccccc3)cc2)CC1 | 20% | 1% | 20µM* | u | 6%
CC1Cc2ccccc2N1S(=O)(=O)c1cccc2nsnc12 (stereo not given) | u | 16µM* | u | u | 25µM*
CCc1nc(SCC(=O)Nc2cc(C)on2)c2c(C)c(C)sc2n1 | 2.5µM* | -4% | u | u | 8%
COC(=O)N1CCc2cc(OC)c(OC)cc2C1Cc1ccc(OC)cc1 (stereo not given) | x | 18%[11.5 µM] | -3%[11.4 µM] | -1%[11.4 µM] | x
CCc1nc(N)c(C#N)c(-c2ccco2)c1C | 10µM* | -7% | 23% | 13% | 7%
CCn1c(=O)c2cc(C(=O)N3CCN(C(=O)c4ccco4)CC3)sc2c2ccccc21 | 4µM* | u | -7% | 0% | 147%
COc1ccc(CNc2ncnc3ccc(-c4ccccc4C#N)cc23)c(OC)c1 | 3.2µM* | -14% | 28% | 28% | 398%
c1cc(N2CCCC2)ccc1C(c1nnnn1C1CCCCC1)N1CCOCC1 (stereo not given) | 1% | -9% | 27% | 10% | -5%
COc1ncc2nc(-c3ccc(F)cc3)c(=O)n(C[C@H]3CCCO3)c2n1 | u | -8% | u | u | -1%
O=C(COC(=O)C1CCCCC1C(=O)N1CCc2ccccc21)NCc1ccco1 (stereo not given) | 0% | -29% | 20µM* | u | 10%
CCOc1ccc2nc(NC(=O)Nc3cccs3)sc2c1 | u | 32µM* | -3% | -21% | 51%
COc1ccc(C(c2nnnn2C2CCCCC2)N2CCN(c3ccc(OC)cc3)CC2)cc1 (stereo not given) | 7.9µM* | 0% | 16% | 18% | 6%
CCC(C)NC(=O)c1c(N)n(/N=C/c2cccnc2)c2nc3ccccc3nc12 (stereo not given) | 0.63µM* | -4% | 17% | 16% | 18%
Cc1nc2ccccc2c(=O)n1/N=C/c1cccnc1 | u | -22% | 3% | 5% | 7%
COc1ccc(CN(Cc2cc3cc4c(cc3[nH]c2=O)OCO4)C(=O)NC2CCCCC2)cc1 | 10µM* | u | 23% | 18% | 47%
Cc1ccc2oc(NC(=O)N3CCOCC3)cc(=O)c2c1 | 0.32µM* | -14% | -30% | -2% | -8%
CCOC(=O)c1cc2c(=O)n3ccccc3nc2n(CC(C)C)c1=NC(=O)c1ccco1 | u | 18% | -13% | -14% | u
CCNc1ncc2nc(-c3cc(F)cc(F)c3)c(=O)n(CCOC)c2n1 | u | 5% | 10% | 3% | 38%
CCOC(=O)Cc1csc(SCn2nnc3ccccc3c2=O)n1 | u | 14% | 20% | 8% | -7%
Cc1ccccc1-c1ccc2ncnc(N(C)C)c2c1 | u | u | u | u | 2%
Cc1nc2nc(COc3ccccc3)nn2c(C)c1Cl | u | 0% | 11% | 8% | 4%
C#C[C@]1(O)CC[C@@H]2[C@H]3CCc4cc(OC)ccc4[C@@H]3CC[C@@]21C | u | u | -5%[25.6 µM] | 15%[25.6 µM] | 3%[25.6 µM]
O=C(c1ccncc1)N1CCC[C@@]2(CCN(c3ccccc3)C2)C1 | -1% | 3% | 16% | 2% | 2%
COc1ccc(COC(=O)N/N=C2/C[C@@H](O)[C@@H](O)[C@@H]3[C@@H]4C(=O)N(c5cccc(Oc6ccccc6)c5)C(=O)[C@H]4CC[C@H]23)cc1 | x | 0%[11.5 µM] | 16%[11.4 µM] | 21%[11.4 µM] | x
CC1=C(C(=O)OCc2ccccc2)C(c2ccc3ccccc3c2)NC(=O)N1CCCCCC(=O)O (stereo not given) | u | 4% | u | u | 4%
CCOC(=O)N1CCC(NC(=O)c2cnn3c(C(F)(F)F)cc(-c4cccc(OC)c4)nc23)CC1 | 10% | -6% | -17% | -15% | -12%
COc1ccc(Cn2c(-c3ccco3)nc3oc4cc(OC)ccc4c(=O)c3c2=O)cc1 | 6% | -15% | -2% | 3.2µM* | 10µM*
CCCCCCCCCCCCC/C=C\[C@H](O)[C@H](N)CO | -5% | x | -4% | 3% | -12%
CCOC(=O)c1c(NC(=O)COC)sc(C(C)=O)c1C | 13µM* | -26% | 21% | 10% | 9%

Screening data from PubChem.
